# Laboratory results: PubChem BioAssay (EPA / NIEHS)
# Inconclusive results are not listed. Activity calls are given as the source filed them. The calls were made as follows, unless noted: active = hit-call score of the fitted dose curve at least 0.9, where 1 is the maximum; inconclusive = response in the unintended direction; inactive = score below 0.9.
# Columns and labels:
# [1] = molecular target: Retinoic acid receptor alpha (Homo sapiens) (UniProt P10276); test: ATG_RARa_TRANS: Attagene TRANS-FACTORIAL HepG2 Assay for human Retinoic Acid Receptor alpha (RARa) (AID 2283005)
# In short: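 HepG2 cells transiently transfected with multiple reporter units expressing chimeric RARα-GAL4 fusion, with GAL4-UAS-driven reporters. After 24 h compound exposure, reporter mRNA induction quantified by RT-PCR and capillary electrophoresis with fluorescent labeling; gain-of-signal fitted relative to DMSO control.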
# [2] = system: Thyroperoxidase (TPO), gene 54314; test: CCTE_Simmons_AUR_rTPO: CCTE's Amplex UltraRed Assay for Thyroperoxidase (TPO) Inhibition, Simmons Lab (AID 2283662);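 as to AC50: potency for loss of signal meaning inhibition of peroxidase activity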
# In short: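 Cell-free peroxidase activity assay using rat thyroid gland microsomes with excess H2O2 (300 uM) and 25 uM Amplex UltraRed. Compounds tested from 5 nM to 87.5 uM; fluorescence measured after 30 min at 37C, analysed relative to DMSO baseline.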
# [3] = CCTE_Simmons_CellTiterGLO_HEK293T: Viability Assessment in CCTE's Assays for Thyroperoxidase (TPO) Inhibition, Simmons Lab (AID 2283665)
# In short: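 Cytotoxicity counter-screen: human HEK293T cells in low-serum (1% FBS) medium receive test chemical, 5 nM to 87.5 uM final, for 24 h; ATP is quantified by luciferase luminescence.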
# [4] = CEETOX_H295R_MTT_cell_viability: Viability Assessment in the CeeTox HT-H295R MTT Assay (AID 2283718; active = hit-call score of the fitted dose curve at least 0.9, where 1 is the maximum; inactive = score below 0.9)
# In short: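 H295R cells prestimulated 48 h with 10 uM forskolin, then exposed 48 h to test chemical (0.1% DMSO final). Viability by MTT (0.5 mg/ml, 4 h, 37 C), absorbance 570/650 nm; percent change versus DMSO, bidirectional fit.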
# [5] = molecular target: Luciferin 4-monooxygenase (Photinus pyralis) (UniProt P08659); test: CCTE_Simmons_QuantiLum_inhib_2: CCTE's Firefly Luciferase Inhibition Assay, Simmons Lab (AID 2283767)
# In short: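 Counter-screen for nonspecific enzyme inhibition: purified firefly luciferase incubated 30 min at 37C with chemicals up to 87.5 uM final, then luminescence measured after luciferin/dATP injection; activity fitted against DMSO baseline.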
# [6] = molecular target: human Retinoic Acid Receptor beta (RARb), RARB (gene 5915) (UniProt P10826); test: ATG_RARb_TRANS: Attagene TRANS-FACTORIAL HepG2 Assay for human Retinoic Acid Receptor beta (AID 2283004)
# In short: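 HepG2 cells transiently transfected with multiplexed GAL4-UAS reporter units expressing chimeric NR–Gal4 fusions; 24 h compound exposure. Reporter mRNA quantified by RT-PCR, 6-FAM labelling, HpaI digestion and capillary electrophoresis; gain-of-signal fitted against DMSO baseline.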
# [7] = molecular target: human Retinoic Acid Receptor gamma (RARg), RARG (gene 5916) (UniProt P13631); test: ATG_RARg_TRANS: Attagene TRANS-FACTORIAL HepG2 Assay for human Retinoic Acid Receptor gamma (RARg) (AID 2283009)
# In short: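 HepG2, RARg-GAL4 TRANS system, 24 h exposure; reporter mRNA by RT-PCR + CE fluorescence; increase over DMSO.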
# [8] = molecular target: rat Thyrotropin Releasing Hormone Receptor (TRH), Trhr (gene 25570) (UniProt Q01717); test: NVS_GPCR_rTRH: NovaScreen (NVS) G Protein-Coupled Receptor Assay for rat Thyrotropin Releasing Hormone Receptor (TRH) (AID 2283329);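 also: hit means lower bound tracer signal versus DMSO baseline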
# In short: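 Rat forebrain membrane prep, radioligand displacement, filter scintillation readout at 4 h. Single conc 25 uM, duplicate; actives retested as concentration series. DMSO = negative control/baseline.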
# [9] = molecular target: Androgen receptor (Homo sapiens) (UniProt P10275); test: ATG_AR_TRANS: Attagene TRANS-FACTORIAL HepG2 Assay for human Androgen Receptor (AR) (AID 2282973); settings: HepG2 Attagene TRANS-FACTORIAL AR reporter transcription
# In short: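 HepG2 cells transiently transfected with multiplexed GAL4-UAS reporter units and chimeric NR-Gal4 fusion; 24 h compound exposure. Reporter mRNA measured by RT-PCR, 6-FAM labelling, HpaI digestion and capillary electrophoresis; gain-of-signal fitted relative to DMSO baseline.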
# [10] = molecular target: Glucocorticoid receptor (Homo sapiens) (UniProt P04150); test: ATG_GR_TRANS: Attagene TRANS-FACTORIAL HepG2 Assay for human Glucocorticoid Receptor (GR) (AID 2282978); settings: HepG2 Attagene TRANS GR reporter, mRNA transcription;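 also: activators score as hits since higher reporter transcript over DMSO is fitted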
# In short: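 Fluorescent capillary-electrophoresis quantitation of reporter mRNA is the readout, taken 24 h after dosing human HepG2 cells carrying transiently transfected GAL4-UAS reporter units activated by chimeric NR-GAL4 fusions; activity scored as induction over DMSO.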
# [11] = molecular target: Bile acid receptor (Homo sapiens) (UniProt Q96RI1); test: OT_FXR_FXRSRC1_1440: Odyssey Thera (OT) 24-hour HEK293T Protein-Complementation Assay for Farnesoid X receptor/SRC-1 Co-activator (AID 2283384)
# In short: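 Cell-based binding reporter: interaction of FXR with SRC-1 brings reporter fragments together, giving a fluorescence signal read 24 h after dosing of HEK293T cells.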
# [12] = read-out: Secreted IgG (sIgG), gene 3500; test: BSK_BT_sIgG: BioMAP Diversity Plus: BT Assay for Secreted IgG (sIgG) Biomarker Activity (AID 2284226; active = hit-call score of the fitted dose curve at least 0.9, where 1 is the maximum; inactive = score below 0.9); settings: primary human B cells with PBMC
# In short: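 Secreted IgG from a human primary B cell–PBMC co-culture was measured by ELISA 24 hours after dosing, with DMSO defining baseline activity.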
# [13] = read-out: Interleukin 6 (IL6), IL6 (gene 3569); test: BSK_BT_xIL6: BioMAP Diversity Plus: BT Assay for Interleukin 6 (IL6) Biomarker Activity (AID 2284228; active = hit-call score of the fitted dose curve at least 0.9, where 1 is the maximum; inactive = score below 0.9); settings: primary human B cells with PBMC
# In short: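 Human B cell plus PBMC co-culture exposed to test chemical for 24 h; secreted IL-6 quantified by Luminex xMAP bead assay. Activity fitted in the positive direction against DMSO as negative control and baseline.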
# [14] = read-out: Vascular cell adhesion molecule 1 (VCAM1), VCAM1 (gene 7412); test: BSK_MyoF_VCAM1: BioMAP Diversity Plus: MyoF Assay for Vascular cell adhesion molecule 1 (VCAM1) Biomarker Activity (AID 2284231; active = hit-call score of the fitted dose curve at least 0.9, where 1 is the maximum; inactive = score below 0.9); settings: primary human lung fibroblasts
# In short: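 Primary human lung fibroblasts were dosed with test chemical for 24 h, then cell-surface VCAM-1 was measured by ELISA. Activity was fitted in the positive direction against DMSO as negative control and baseline.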
# [15] = read-out: Actin alpha 1 (ACTA1), ACTA1 (gene 58); test: BSK_MyoF_ACTA1: BioMAP Diversity Plus: MyoF Assay for Actin alpha 1 (ACTA1) Biomarker Activity (AID 2284244; active = hit-call score of the fitted dose curve at least 0.9, where 1 is the maximum; inactive = score below 0.9); settings: primary human lung fibroblasts
# In short: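 Measured by ELISA: alpha-smooth muscle actin in human primary lung fibroblasts 24 h after dosing, with DMSO as baseline and upward signal change as the fitted direction.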
# [16] = read-out: Basic fibroblast growth factor (bFGF), FGF2 (gene 2247); test: BSK_MyoF_bFGF: BioMAP Diversity Plus: MyoF Assay for Basic fibroblast growth factor (bFGF) Biomarker Activity (AID 2284246; active = hit-call score of the fitted dose curve at least 0.9, where 1 is the maximum; inactive = score below 0.9); settings: primary human lung fibroblasts
# In short: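 In this multiplexed cell system, lung fibroblasts (human primary) receive test chemical for 24 h before ELISA detection of bFGF; DMSO defines baseline and the analysis direction is positive.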
# [17] = read-out: Interleukin-8 (IL8), CXCL8 (gene 3576); test: BSK_MyoF_IL8: BioMAP Diversity Plus: MyoF Assay for Interleukin-8 (IL8) Biomarker Activity (AID 2284261; active = hit-call score of the fitted dose curve at least 0.9, where 1 is the maximum; inactive = score below 0.9); settings: primary human lung fibroblasts
# In short: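 ELISA read-out of IL-8 from primary human lung fibroblasts, 24 h post-dose; positive-direction curve fitting relative to DMSO vehicle baseline.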
# Decorin, DCN (gene 1634) = test: BSK_MyoF_Decorin: BioMAP Diversity Plus: MyoF Assay for Decorin Biomarker Activity (AID 2284265; active = hit-call score of the fitted dose curve at least 0.9, where 1 is the maximum; inactive = score below 0.9); settings: primary human lung fibroblasts
# In short: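 Human lung fibroblasts in the MyoF system were exposed to compound for 24 h, after which decorin was quantified by ELISA. Activity was fitted in the positive direction relative to DMSO negative control.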
# [18] = BSK_MyoF_SRB: Viability Assessment in the BioMAP Diversity Plus: MyoF Assay (AID 2284267; active = hit-call score of the fitted dose curve at least 0.9, where 1 is the maximum; inactive = score below 0.9;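 also: total protein by SRB absorbance in parallel cultures as cytotoxicity measure; cells assessed 24 h after compound addition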); settings: primary human lung fibroblasts
# In short: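 Cytotoxicity in primary human lung fibroblasts is gauged by SRB total-protein staining 24 h after dosing, with DMSO as the negative control.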
# [19] = molecular target: human Peripheral-type Benzodiazepine Receptor (PBR), TSPO (gene 706) (UniProt P30536); test: NVS_MP_hPBR: NovaScreen (NVS) Membrane Protein Assay for human Peripheral-type Benzodiazepine Receptor (PBR) (AID 2283331);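 also: hits reduce radioligand binding relative to DMSO baseline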
# In short: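 Human colonic cell membranes were incubated with test chemical for 1 hour; radioligand binding was measured by filter-based scintillation counting. Primary screen ran in duplicate at 25 uM, with actives followed in concentration series; loss of signal versus DMSO baseline.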
# Sequence of Bile acid receptor (Homo sapiens) (Q96RI1 whole entry, looked up, the tested form may be a part): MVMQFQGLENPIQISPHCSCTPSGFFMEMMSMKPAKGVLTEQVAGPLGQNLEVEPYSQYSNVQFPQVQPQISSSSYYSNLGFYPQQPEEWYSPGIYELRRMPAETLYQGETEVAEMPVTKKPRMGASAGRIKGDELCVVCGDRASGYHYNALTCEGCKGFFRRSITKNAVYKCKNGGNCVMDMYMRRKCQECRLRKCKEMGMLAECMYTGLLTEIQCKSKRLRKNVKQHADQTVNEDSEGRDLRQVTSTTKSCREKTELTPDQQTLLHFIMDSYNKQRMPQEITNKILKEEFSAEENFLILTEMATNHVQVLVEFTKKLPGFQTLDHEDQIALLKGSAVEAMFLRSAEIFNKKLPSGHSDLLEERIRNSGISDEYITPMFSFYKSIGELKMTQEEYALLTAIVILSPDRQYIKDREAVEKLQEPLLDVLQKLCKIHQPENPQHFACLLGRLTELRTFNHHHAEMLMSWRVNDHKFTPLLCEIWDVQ
# Sequence of Glucocorticoid receptor (Homo sapiens) (P04150 whole entry, looked up, the tested form may be a part): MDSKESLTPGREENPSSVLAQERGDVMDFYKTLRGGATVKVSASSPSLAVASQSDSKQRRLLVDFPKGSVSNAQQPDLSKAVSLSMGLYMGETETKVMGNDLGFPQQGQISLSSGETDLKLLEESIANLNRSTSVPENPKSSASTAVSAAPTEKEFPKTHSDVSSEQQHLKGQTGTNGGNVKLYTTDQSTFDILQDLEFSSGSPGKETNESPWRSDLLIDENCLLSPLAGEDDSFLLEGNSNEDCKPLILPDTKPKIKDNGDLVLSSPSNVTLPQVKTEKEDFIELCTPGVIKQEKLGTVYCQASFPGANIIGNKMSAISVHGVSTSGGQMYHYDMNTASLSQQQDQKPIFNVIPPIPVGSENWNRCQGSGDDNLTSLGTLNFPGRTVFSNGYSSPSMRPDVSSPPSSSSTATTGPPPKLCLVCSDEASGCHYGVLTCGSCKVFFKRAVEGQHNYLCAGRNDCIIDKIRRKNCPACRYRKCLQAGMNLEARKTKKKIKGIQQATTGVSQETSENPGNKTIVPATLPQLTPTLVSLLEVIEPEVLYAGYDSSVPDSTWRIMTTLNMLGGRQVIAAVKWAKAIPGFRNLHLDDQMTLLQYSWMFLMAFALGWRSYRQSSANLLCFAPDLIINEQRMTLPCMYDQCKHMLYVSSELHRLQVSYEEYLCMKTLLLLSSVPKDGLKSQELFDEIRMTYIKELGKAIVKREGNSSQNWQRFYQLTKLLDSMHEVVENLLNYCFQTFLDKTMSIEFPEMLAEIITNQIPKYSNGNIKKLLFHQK
# Sequence of rat Thyrotropin Releasing Hormone Receptor (TRH), Trhr (gene 25570) (Q01717 whole entry, looked up): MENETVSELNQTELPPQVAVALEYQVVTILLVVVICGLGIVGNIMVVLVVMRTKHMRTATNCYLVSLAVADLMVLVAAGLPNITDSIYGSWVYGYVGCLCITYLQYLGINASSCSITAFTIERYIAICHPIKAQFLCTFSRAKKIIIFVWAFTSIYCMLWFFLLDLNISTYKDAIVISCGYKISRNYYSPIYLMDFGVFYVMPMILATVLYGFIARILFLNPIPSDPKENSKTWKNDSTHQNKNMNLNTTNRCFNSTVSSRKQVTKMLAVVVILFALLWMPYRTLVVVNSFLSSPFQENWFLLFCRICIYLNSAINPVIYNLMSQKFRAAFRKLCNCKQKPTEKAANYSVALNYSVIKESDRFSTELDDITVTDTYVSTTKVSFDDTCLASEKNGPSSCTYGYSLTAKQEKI
# Sequence of human Retinoic Acid Receptor beta (RARb), RARB (gene 5915) (P10826 whole entry, looked up, the tested form may be a part): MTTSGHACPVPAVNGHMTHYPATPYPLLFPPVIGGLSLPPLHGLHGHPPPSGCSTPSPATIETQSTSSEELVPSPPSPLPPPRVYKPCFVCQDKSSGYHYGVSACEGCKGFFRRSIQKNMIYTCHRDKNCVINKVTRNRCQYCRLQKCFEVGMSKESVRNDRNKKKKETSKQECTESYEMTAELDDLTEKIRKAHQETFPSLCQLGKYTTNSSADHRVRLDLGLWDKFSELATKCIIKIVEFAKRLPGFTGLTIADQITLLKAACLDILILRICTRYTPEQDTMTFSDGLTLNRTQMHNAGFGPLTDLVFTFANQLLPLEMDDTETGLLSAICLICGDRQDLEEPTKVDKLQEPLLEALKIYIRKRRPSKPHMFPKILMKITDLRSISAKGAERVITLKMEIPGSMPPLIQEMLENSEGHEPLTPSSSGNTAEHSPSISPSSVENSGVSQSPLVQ
# Sequence of Androgen receptor (Homo sapiens) (P10275 whole entry, looked up, the tested form may be a part): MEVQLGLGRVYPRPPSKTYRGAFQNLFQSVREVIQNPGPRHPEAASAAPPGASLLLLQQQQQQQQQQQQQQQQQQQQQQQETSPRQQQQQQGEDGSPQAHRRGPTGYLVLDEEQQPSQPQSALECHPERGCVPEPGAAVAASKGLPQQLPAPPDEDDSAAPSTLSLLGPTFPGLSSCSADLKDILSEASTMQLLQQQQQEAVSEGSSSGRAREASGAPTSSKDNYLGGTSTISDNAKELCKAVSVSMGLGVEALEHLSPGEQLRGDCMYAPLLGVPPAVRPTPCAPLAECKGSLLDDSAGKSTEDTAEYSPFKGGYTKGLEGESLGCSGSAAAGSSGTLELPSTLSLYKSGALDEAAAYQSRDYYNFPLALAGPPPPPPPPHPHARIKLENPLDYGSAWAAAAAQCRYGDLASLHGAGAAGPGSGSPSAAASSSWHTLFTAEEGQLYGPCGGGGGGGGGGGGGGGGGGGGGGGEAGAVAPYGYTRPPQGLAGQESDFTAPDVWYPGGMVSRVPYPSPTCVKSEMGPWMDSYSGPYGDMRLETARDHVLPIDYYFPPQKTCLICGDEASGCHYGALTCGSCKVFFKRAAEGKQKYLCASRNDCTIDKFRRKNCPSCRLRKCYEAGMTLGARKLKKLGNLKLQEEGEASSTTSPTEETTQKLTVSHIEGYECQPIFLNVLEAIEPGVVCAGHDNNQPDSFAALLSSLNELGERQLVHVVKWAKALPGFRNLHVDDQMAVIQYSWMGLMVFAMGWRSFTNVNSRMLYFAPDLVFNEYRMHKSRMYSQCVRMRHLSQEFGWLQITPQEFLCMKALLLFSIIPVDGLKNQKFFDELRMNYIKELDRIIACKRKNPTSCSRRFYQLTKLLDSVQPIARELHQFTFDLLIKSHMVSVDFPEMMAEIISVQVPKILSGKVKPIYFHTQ
# Sequence of Luciferin 4-monooxygenase (Photinus pyralis) (P08659 whole entry, looked up): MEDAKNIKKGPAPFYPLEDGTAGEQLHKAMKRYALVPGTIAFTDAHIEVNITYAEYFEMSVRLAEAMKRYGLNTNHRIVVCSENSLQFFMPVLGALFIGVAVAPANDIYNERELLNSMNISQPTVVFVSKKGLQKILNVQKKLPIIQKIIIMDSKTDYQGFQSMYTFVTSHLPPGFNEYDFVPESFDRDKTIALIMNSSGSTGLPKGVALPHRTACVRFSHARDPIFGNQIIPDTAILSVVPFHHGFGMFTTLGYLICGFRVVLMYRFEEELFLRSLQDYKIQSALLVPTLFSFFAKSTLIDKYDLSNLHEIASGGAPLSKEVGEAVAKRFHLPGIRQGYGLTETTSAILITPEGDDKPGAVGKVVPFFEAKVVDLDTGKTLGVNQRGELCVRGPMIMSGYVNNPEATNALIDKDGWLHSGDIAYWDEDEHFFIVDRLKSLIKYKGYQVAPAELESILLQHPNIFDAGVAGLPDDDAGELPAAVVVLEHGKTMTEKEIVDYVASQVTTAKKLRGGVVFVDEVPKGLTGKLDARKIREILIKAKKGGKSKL
# Sequence of human Retinoic Acid Receptor gamma (RARg), RARG (gene 5916) (P13631 whole entry, looked up, the tested form may be a part): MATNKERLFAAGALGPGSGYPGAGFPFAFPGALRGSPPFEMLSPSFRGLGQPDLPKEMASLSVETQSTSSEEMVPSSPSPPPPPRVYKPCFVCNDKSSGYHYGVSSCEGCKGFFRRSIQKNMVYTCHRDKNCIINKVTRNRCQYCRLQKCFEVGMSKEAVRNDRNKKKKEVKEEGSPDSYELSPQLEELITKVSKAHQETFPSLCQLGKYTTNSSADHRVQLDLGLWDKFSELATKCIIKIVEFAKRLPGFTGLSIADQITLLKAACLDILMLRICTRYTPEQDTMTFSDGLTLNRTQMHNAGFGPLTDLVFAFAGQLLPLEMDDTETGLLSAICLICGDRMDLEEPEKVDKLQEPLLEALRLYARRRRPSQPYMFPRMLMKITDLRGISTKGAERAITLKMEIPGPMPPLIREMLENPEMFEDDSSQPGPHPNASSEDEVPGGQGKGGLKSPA
# Sequence of Retinoic acid receptor alpha (Homo sapiens) (P10276 whole entry, looked up, the tested form may be a part): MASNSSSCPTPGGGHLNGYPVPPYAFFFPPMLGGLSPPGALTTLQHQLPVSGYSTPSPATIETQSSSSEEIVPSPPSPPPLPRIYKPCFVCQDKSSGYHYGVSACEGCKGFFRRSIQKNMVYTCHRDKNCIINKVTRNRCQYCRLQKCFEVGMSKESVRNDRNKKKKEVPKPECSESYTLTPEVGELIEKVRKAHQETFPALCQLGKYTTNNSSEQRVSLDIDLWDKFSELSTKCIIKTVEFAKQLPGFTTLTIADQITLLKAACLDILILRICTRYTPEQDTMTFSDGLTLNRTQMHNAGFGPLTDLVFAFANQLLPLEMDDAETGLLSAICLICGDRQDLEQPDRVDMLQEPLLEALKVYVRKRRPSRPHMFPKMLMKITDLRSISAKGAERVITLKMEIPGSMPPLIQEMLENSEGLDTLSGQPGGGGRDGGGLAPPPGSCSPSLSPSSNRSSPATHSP
# Sequence of human Peripheral-type Benzodiazepine Receptor (PBR), TSPO (gene 706) (P30536 whole entry, looked up): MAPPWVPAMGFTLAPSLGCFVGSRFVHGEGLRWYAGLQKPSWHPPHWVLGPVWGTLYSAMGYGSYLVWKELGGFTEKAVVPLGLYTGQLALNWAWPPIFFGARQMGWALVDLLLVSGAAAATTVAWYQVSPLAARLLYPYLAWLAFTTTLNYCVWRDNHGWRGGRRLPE
smiles,measurement,setting,value
O=C=Nc1ccccc1,outcome,[1],inactive
same,outcome,[2],inactive
same,outcome,[3],inactive
same,outcome,[4],inactive
same,outcome,[5],inactive
CC1CCCC1.[C-]#[O+].[C-]#[O+].[C-]#[O+].[Mn],outcome,[6],inactive
same,outcome,[7],inactive
same,outcome,[8],inactive
same,AC50,[2],26.4 µM (active)
same,outcome,[3],inactive
same,outcome,[5],inactive
CN(C)N,outcome,[9],inactive
same,outcome,[10],inactive
CCOC(=O)C1OC1(C)c1ccccc1 (stereo unspecified),outcome,[10],inactive
O=[N+]([O-])c1cc([N+](=O)[O-])c2ccccc2c1,outcome,[10],inactive
O=C1Nc2ccc(Cl)cc2C(c2ccccc2)=NC1O (stereo unspecified),outcome,[11],inactive
COC(=O)c1ccccc1S(=O)(=O)NC(=O)Nc1nc(C)cc(C)n1,outcome,[6],inactive
same,outcome,[7],inactive
CCOC(=O)NC(=S)Nc1ccccc1NC(=S)NC(=O)OCC,outcome,[10],inactive
same,outcome,[6],inactive
same,AC50,[2],16 µM (active)
same,outcome,[5],inactive
O=[N+]([O-])c1cc(C(F)(F)F)c(Cl)c([N+](=O)[O-])c1Cl,AC50,[10],33.4 µM (active)
c1ccc2c(c1)CCCC2,outcome,[10],inactive
CNC(=O)Oc1cc(C)c(SC)c(C)c1,outcome,[9],inactive
same,outcome,[4],inactive
same,AC50,[12],10.6 µM (active)
same,AC50,[13],8.6 µM (active)
same,outcome,[14],inactive
same,outcome,[15],inactive
same,outcome,[16],inactive
same,outcome,[17],inactive
same,outcome,"Decorin, DCN (gene 1634)",inactive
same,outcome,[18],inactive
CCC(C)c1cc(C(C)(C)C)cc(-n2nc3ccccc3n2)c1O (stereo unspecified),outcome,[9],inactive
CCOC(=O)COc1ccc(Cl)cc1Cl,outcome,[6],inactive
CN1C[C@H](C(=O)N[C@]2(C)O[C@@]3(O)[C@@H]4CCCN4C(=O)[C@H](Cc4ccccc4)N3C2=O)C=C2c3cccc4[nH]cc(c34)C[C@H]21,outcome,[10],inactive
O=[N+]([O-])O,outcome,[7],inactive
CCCCCCC1CCOC1=O (stereo unspecified),outcome,[10],inactive
CC(C)CCCCCCCOP(=O)(Oc1ccccc1)Oc1ccccc1,AC50,[19],6.03 µM (active)
same,AC50,[12],18.9 µM (active)
same,AC50,[13],26.1 µM (active)
same,AC50,[14],8.84 µM (active)
same,AC50,[15],8.22 µM (active)
same,AC50,[16],20 µM (active)
same,AC50,[17],5.07 µM (active)
same,AC50,"Decorin, DCN (gene 1634)",8.75 µM (active)
same,AC50,[18],11.3 µM (active)
CCC(C)(C)O,outcome,[10],inactive
CC(C)[C@@H](C(=O)O[C@@H](C#N)c1cccc(Oc2ccccc2)c1)c1ccc(Cl)cc1,outcome,[4],inactive
CC(O)CN(CC(C)O)CC(C)O (stereo unspecified),outcome,[11],inactive
CCCC=NO,outcome,[10],inactive
same,outcome,[8],inactive
CC(=O)/C=C/c1ccccc1,AC50,[12],27.2 µM (active)
same,AC50,[13],20 µM (active)
same,outcome,[14],inactive
same,outcome,[15],inactive
same,outcome,[16],inactive
same,outcome,[17],inactive
same,outcome,"Decorin, DCN (gene 1634)",inactive
same,outcome,[18],inactive
C=C(Cl)Cl,outcome,[9],inactive
same,outcome,[10],inactive
same,outcome,[6],inactive
same,outcome,[1],inactive
same,outcome,[7],inactive
O=CNC(N1CCN(C(NC=O)C(Cl)(Cl)Cl)CC1)C(Cl)(Cl)Cl (stereo unspecified),outcome,[4],inactive
COc1cc(OC)nc(Oc2cccc(Oc3nc(OC)cc(OC)n3)c2C(=O)O)n1,outcome,[9],inactive
same,outcome,[8],inactive
same,outcome,[11],inactive
same,AC50,[2],34.9 µM (active)
same,outcome,[3],inactive
same,outcome,[5],inactive
CC(=O)C=Cc1ccccc1,outcome,[8],inactive
CNC(=N[N+](=O)[O-])NCC1CCOC1 (stereo unspecified),outcome,[8],inactive
same,outcome,[11],inactive
